We go through 13 molecules from paper PMC12864922, “TDP-43 directly inhibits mRNA accumulation in neurites through modulation of mRNA stability”.

In all, about 9,900 sequences were measured (“r (bound/input frequency ratio)”: median about 0.7, highest 2% from about 6.5 on). Shown is part of a subset that was picked to be rich in the highest values.

B1: ENSMUSG00000028439.214|Fam219a|183:189;217:221 (ssRNA)
RNA: GGGAGUUCUACAGUCCGACGAUCGCUUCGAUAUCCGCAUGCUAUCUGGAACCUGGGUUCUGGUCCCAGCCUCGGCAUUCUCCCUGAGCUCCUAAGCAAUUCCCAGGCUUCUCUAGGGCUUCAGUUCUCACAACUGGAAAAUAAAGAGUAGCUGACAUCACCGACAGAGUCUUUUCAUACCAGAAGGAAUUUCUUCACAGGAGUUUCUGCAAAAGACUAUGACAUCACACACACUGUGGUCUCACGAGGUACCUGGAGGUCAUACUGCACGGACAUGGGAAGUACGUGAAGAUUUAUUUCGGGACUCUUGCGGUCGCACUAGUGUGGAAUUCUCGGGUGUCAAGG
B2: ENSMUSG00000004113.200|Cacna1b|94:98 (ssRNA)
RNA: GGGAGUUCUACAGUCCGACGAUCGCUUCGAUAUCCGCAUGCUACCUGAUCUCUGGCUCUGAGCAUCGUGGAUGAGGUACGGCCUCAGGAAGCAUCGGGUGGAUUGGGUGGGAGCUGCUCAGAGCAGCACGGGGGCUACACACUUAGGGACAUUGACAGUGUCCAUCAGCAUGUCAGAGAAGCAGCUGUAGUGCCCGUGUUUCUCCCUGAGUCAUGGGUUCUGAAGAAGCCAGAGCGGCACAAUGCGUGCUUGCAUGAGGCACUUUCAGCCUUUUUAAAUCUGACUCUCAGGGAUGGGAUGCCUCUCUUGCGGUCGCACUAGUGUGGAAUUCUCGGGUGUCAAGG
B3: ENSMUSG00000090935.682|Synj2bp (ssRNA)
RNA: GGGAGUUCUACAGUCCGACGAUCGCUUCGAUAUCCGCAUGCUAACUGUCAGGAGCUCUCUCUCUCUGCUUAGAAUCAUCCAGACAGCGGGCUGGUCAGCCCACAUUAAAUAAGAACAUGUGGGACUAGAAUUCAGUCAACAAUGACAUGUUUCAUCAGGUGGUUAAAAUGUACAGAUUCUGUUGGAAAUGUUCCAUGGUAUUUCAAUAGCCAGAAUGAAGAACUGGGCUAAGUCCAGAGCUCUGCUCUCUGAGCAUCUGCCCCAGAUACAGAGGCAGAGUAUGAAGUGGAACAUUGUUUUAUUCUCUUGCGGUCGCACUAGUGUGGAAUUCUCGGGUGUCAAGG
B4: ENSMUSG00000029028.246|Lrrc47|180:184 (ssRNA)
RNA: GGGAGUUCUACAGUCCGACGAUCGCUUCGAUAUCCGCAUGCUAUCCUCGUGGCAGACCCUGGACAACGCUGGUAGCUGUUCUCCAUGAGACACGGCUGCUCACAGGUCCCUUUGAGUGGCUGUGGCAAGUACUCACCUACUAAGUGUUUAGGGUGGAGCUAUCCUGUGCUCACCCUGUCUCCCCCCAGUUCCUGCUGUUCCCUCCAGCCCAGCCCAGCCCAGCACACAGAUUCAUUGAGAUUUUUGAAACUGUUUUUACAGAUUCAAGCAGAACGCCUCUUUGUUCUAAUAAAAACCCUUGGUCUCUUGCGGUCGCACUAGUGUGGAAUUCUCGGGUGUCAAGG
B5: ENSMUSG00000061578.401|Ksr2 (ssRNA)
RNA: GGGAGUUCUACAGUCCGACGAUCGCUUCGAUAUCCGCAUGCUAUUAAUGUACAGACAUCUGGAUCAAGGGAUUAAAAAAAAAAGAAUCAGUCUCUUCCCGGAGGAAGCAUCCGGGGGAAAUGUAUUCCUUCGCCCUGCAAGGAGCCAAUGGGAAGAGAGGGGACCAUAUAGUUAGAGACAUUCCCUACCCCCCGACCACUGACCCGUCCAGACCCUCGCUUCUUACAAUGCCUCUUCUUCUGCCAGACCAGCCACCUGCCCCACUAACACCAAAUGGCUUCUGUCCCUGCUUCACGUUGCAAACUCUUGCGGUCGCACUAGUGUGGAAUUCUCGGGUGUCAAGG
B6: ENSMUSG00000061578.1371|Ksr2 (ssRNA)
RNA: GGGAGUUCUACAGUCCGACGAUCGCUUCGAUAUCCGCAUGCUACUUACAUCUCUGACCCAGUGAUCUUUCUAGGGGUCUGUCACAUGUCCCAACAGGUGGACAGCUCUCCAAGUCACCAACCUGAGGAAAAUAUCCCUCCUUGUAAAAAGGCUUUCUCUUUGUAAAUGAUUCUGUUGCCUUUUUCUAAACACAAAGUAUAUAUACCUAUAAAUGCUAUAUAUAUUAUAUAUGUGUAUAUACAUAAAGACUACUUCUUGUACAGCCCUCCACGGACCUCAGGCCCACUGUUUUCUCCAUGUCUGCUCUUGCGGUCGCACUAGUGUGGAAUUCUCGGGUGUCAAGG
B7: ENSMUSG00000022095.129|Fam160b2|254:258 (ssRNA)
RNA: GGGAGUUCUACAGUCCGACGAUCGCUUCGAUAUCCGCAUGCUACAGCUGGUUCCUCUCUGGCGCCUUCUGAACCCGUCUCAGCAAGUCCGAAACACCUGGGCAGAGAGGUCAUUGACCAGGGAUGGGGGCCCUUGCCCUCUGAAUCCUGCCCAGUGCCCAGGGGUCCAGGUGGAAUGUGGUCCUGGGGACUAUAGGAACUCAAGGUACAGAUGGGACAGGGCACCCCAACUCCAAACCCCAGAAGCCUAGUGAGGCUAGGCCGAGACACAAGCAGAUAGCUCUGGCAUUGUUCUUCCAUACUCCUCUUGCGGUCGCACUAGUGUGGAAUUCUCGGGUGUCAAGG
B8: ENSMUSG00000042529.446|Kcnj12 (ssRNA)
RNA: GGGAGUUCUACAGUCCGACGAUCGCUUCGAUAUCCGCAUGCUAAGCCCAUCUGGUGCUGUGCACCUGGUCCUUGUCCAGCCGAGGGCCUGGGGGCAGAAGAACACACCAUAGGGAGGCCCUUGUAUGGGUGUCUGCCCUAUGUGAGGUCAUAGAAUGUUAAAUCUAUUUUAAACGGUGAAACUGGAGAAUUUUCAUGUUAUUUUCAAUAAUAGUGGUAUCUAAAGAUGUAGGCAACAAGACUAGACCACAUUAAAUGCAUUUUGAUCUCUUUGAAUGCUACUGUGUUGAGAUGUGCGUCUCACCUCUUGCGGUCGCACUAGUGUGGAAUUCUCGGGUGUCAAGG
B9: ENSMUSG00000022095.98|Fam160b2|79:83 (ssRNA)
RNA: GGGAGUUCUACAGUCCGACGAUCGCUUCGAUAUCCGCAUGCUAGGGGAAGCCCCCUCUUCCUGCUCUACCCUCCUGGAGGCUGUUGCAAAAUUCCCAACUGCCUCCUGGCAGAGGCCCAAACAUACCUCUGCGCCCAGGCGGGGGCAGCUGCUAACAAGAGCCCUGGCGCAGCUGCAGCCAGGGCAGGCGAGAGCCUUGGAGCUGGGUGCCAGGCUCCAGCUCCAGCUCCAGCUGGUUCCUCUCUGGCGCCUUCUGAACCCGUCUCAGCAAGUCCGAAACACCUGGGCAGAGAGGUCAUUGACCUCUUGCGGUCGCACUAGUGUGGAAUUCUCGGGUGUCAAGG
B10: ENSMUSG00000090935.122|Synj2bp|46:51;222:232 (ssRNA)
RNA: GGGAGUUCUACAGUCCGACGAUCGCUUCGAUAUCCGCAUGCUAUUCGUGAGAUACCGAAAGCAGCUUUGAAAUGCUUGCUGUCUUCCACACACACCAAUGAACUCUCUCUCUCACUCACCAUCUCUGACAUCCUCCCAUAUUCUUUCUCCUCCACAUAGCCAAUACAAGAUUUAAAGUGACUGCUUAUCACCCAAAACCCUGCUAUUCAAAAUCUCCUAUUCUAAUGGAAGAGUACAGGGGUUAUUUGAAGAAAAGCUGUGGUGCACACACACACGGGGAAGCCUUGCUUAGAAUGAAUGAGACUCUUGCGGUCGCACUAGUGUGGAAUUCUCGGGUGUCAAGG
B11: ENSMUSG00000058297.93|Spock2 (ssRNA)
RNA: GGGAGUUCUACAGUCCGACGAUCGCUUCGAUAUCCGCAUGCUAAGGGAGGGCAGGCAGCUGAAAGCUGAGCGUCCUCCCCAAAUUGGGCUGAUUUGAUAUGAAAGCCCCACCACGGUCUUGUGGUGAUGAGGCAGGACCUGUACACACAGCAAGGCUUACUAUCCGUCUCCUGACAUCCGAAGAGCUCGUCGCAGGUGUGUCUAAUGGCCCUUGGGCUGCACGUGGUUAAGCAUAGCUGUCUCUGUGGCCCAACACAAAGAGGUAAACUUACUUAAAACACAGGGGUUUUGUUGCUGUUUGUUCUCUUGCGGUCGCACUAGUGUGGAAUUCUCGGGUGUCAAGG
B12: ENSMUSG00000004113.177|Cacna1b|55:59;63:67;78:82;232:236 (ssRNA)
RNA: GGGAGUUCUACAGUCCGACGAUCGCUUCGAUAUCCGCAUGCUAGUAACUUUAAAAAAAAAGUCAACAUGUAGGAAGGUCUCCAUUUUGCAUUGUUUCACACACUUCAUACCAAUGUUCCUCAUACUUUCUACCCUGCCUGGGAUGUCCCCAAUGACCCUGGCUCCUCUGCUCAACCAAGUGCCUGAUCUCUGGCUCUGAGCAUCGUGGAUGAGGUACGGCCUCAGGAAGCAUCGGGUGGAUUGGGUGGGAGCUGCUCAGAGCAGCACGGGGGCUACACACUUAGGGACAUUGACAGUGUCCAUCUCUUGCGGUCGCACUAGUGUGGAAUUCUCGGGUGUCAAGG
B13: ENSMUSG00000042529.443|Kcnj12 (ssRNA)
RNA: GGGAGUUCUACAGUCCGACGAUCGCUUCGAUAUCCGCAUGCUAGAUGAAGCAGCUGCCCUGAGCCCAUCUGGUGCUGUGCACCUGGUCCUUGUCCAGCCGAGGGCCUGGGGGCAGAAGAACACACCAUAGGGAGGCCCUUGUAUGGGUGUCUGCCCUAUGUGAGGUCAUAGAAUGUUAAAUCUAUUUUAAACGGUGAAACUGGAGAAUUUUCAUGUUAUUUUCAAUAAUAGUGGUAUCUAAAGAUGUAGGCAACAAGACUAGACCACAUUAAAUGCAUUUUGAUCUCUUUGAAUGCUACUGUGCUCUUGCGGUCGCACUAGUGUGGAAUUCUCGGGUGUCAAGG

The test deals with TDP-43 (Homo sapiens, UniProt Q13148 1-414). The test can be described thus: RNA Bind-n-Seq with designed 260-mer pool; 25 mM Tris-HCl, 150 mM KCl, 3 mM MgCl2, BSA (printed 500 mg/mL), 20 units/mL SUPERase IN; pH not stated; 500 nM RNA pool, 1 h, 4 C; TDP-43 5, 50, 500 nM; high values mean tight binding. Conditions: protein: recombinant; tags: SBP (GST cleaved off with PreScission; pGEX-GST-SBP). The gist of the method: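 Recombinant SBP-tagged TDP-43 at 5, 50 or 500 nM was captured on streptavidin beads, then incubated 1 h at 4 °C with 500 nM of an in vitro-transcribed 260-nt 3′ UTR oligo pool in 25 mM Tris-HCl, 150 mM KCl, 3 mM MgCl2, BSA and SUPERase IN. Bound RNA was washed, eluted with biotin, reverse transcribed, PCR-amplified and sequenced. Binding is R, each oligo's mapped-read-normalized abundance in the bound sample divided by its abundance in input. Duplicates used two independent protein batches.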
Sequence of TDP-43 (Q13148 whole entry): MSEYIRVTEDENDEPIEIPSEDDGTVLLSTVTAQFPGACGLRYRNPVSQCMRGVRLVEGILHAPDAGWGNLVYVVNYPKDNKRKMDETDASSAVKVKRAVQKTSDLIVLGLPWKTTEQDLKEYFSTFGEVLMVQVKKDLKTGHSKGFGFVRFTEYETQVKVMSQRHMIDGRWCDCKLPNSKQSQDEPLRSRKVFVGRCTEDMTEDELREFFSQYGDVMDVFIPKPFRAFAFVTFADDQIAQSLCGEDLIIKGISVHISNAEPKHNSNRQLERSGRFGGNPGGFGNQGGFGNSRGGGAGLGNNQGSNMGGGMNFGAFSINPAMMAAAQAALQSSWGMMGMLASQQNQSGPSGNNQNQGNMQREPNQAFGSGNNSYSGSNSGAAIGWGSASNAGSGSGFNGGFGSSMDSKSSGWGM
Take B1: the binding signal was 0.393 R (bound/input frequency ratio).

Consider B2, for which the binding signal was 0.929 R (bound/input frequency ratio).

For the molecule B3, the binding signal was 0.473 R (bound/input frequency ratio).

Take B4: the binding signal is 0.573 R (bound/input frequency ratio).

Consider B5, for which the binding signal is 0.446 R (bound/input frequency ratio).

As to B6, the binding signal is 0.0492 R (bound/input frequency ratio).

On to B7, for which the binding signal is 0.357 R (bound/input frequency ratio).

On to B8, for which the binding signal was 1.1 R (bound/input frequency ratio).

For the molecule B9, the binding signal was 0.706 R (bound/input frequency ratio).

On to B10, for which the binding signal is 2.71 R (bound/input frequency ratio).

On to B11, for which the binding signal was 0.528 R (bound/input frequency ratio).

B12: the binding signal was 0.533 R (bound/input frequency ratio).

Take B13: the binding signal was 1.32 R (bound/input frequency ratio).
